PINK1 modulator = A Quantitative High throughput Screen to Identify Chemical Modulators of PINK1 Expression. PINK1 immunofluorescence, high-content cytometry, 24 h. Potency, µM (series often up to 76.6 µM), without a hit: top-dose activation (PINK1 increase), most hits filed as activators. hit rate 0.2% among 410,000; active = well fitted activation curve with a large enough effect; inconclusive = small, poorly fitted or top-dose-only effect; cell line not stated here; also: potency is read from the fitted curve at half-maximal effect; % of control where 0% means no effect; nearly all actives have a fitted effect of over 65% in size
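Compound titrations (5 concentrations, 24 h) on a stable cell line; DMSO and CCCP controls. Endpoint: fixed-cell PINK1 immunofluorescence with mitochondrial, cell and nuclear markers, scanned by microplate cytometer.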
IL2 activator = qHTS of IL-2 Activators | IL-2 activation reporter assay, cell-based qHTS; stimulated with anti-CD3/CD4/CD28 beads; in transgenic mouse T cells | activation, % (series mostly up to about 46 µM) | hit rate 0.065% among 360,000; in the data active = activation above about 50%; inconclusive = mostly about 30% to 49%; also: 0% is about no effect
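Unstimulated transgenic mouse T cells, 750 per well, received compound and, after 60 minutes, anti-CD3/anti-CD4 bead plus anti-CD28 stimulation. EGFP and DsRed were quantified after 18 hours.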
uPA surface inh = qHTS for Inhibitors of Cell Surface uPA Generation. cell surface uPA generation assay, qHTS. Potency, µM (doses to about 38.3 µM), for inactives: at the top dose activity change, negative = inhibition, most hits filed as inhibitors. hit rate 0.31% among 330,000. AID 540303, 2011; active = well fitted inhibition curve with a large enough effect; inconclusive = small, poorly fitted or top-dose-only effect; inactive = no such curve, though single readings can be large or run the other way; tested in mouse RAW 264.7 cells; also: potency is read from the fitted curve at half-maximal effect; % is scaled to controls: 0 for no effect and ±100 for the full control effect; nearly all actives have a fitted effect of over 55% in size
miR-21 reporter = qHTS Assay for Modulators of miRNAs and/orActivators of miR-21 | HeLa miR-21 FLuc reporter, luciferase, 48 h | Potency, µM (titrated, usually from 38.3 µM), without a hit: at the highest dose activity change, positive = activation, most hits filed as activators | 340,000 tested, under 10 active | AID 2288, 2010;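 also: % of control where 0% means no effect; miR-21 action dims this reporter so a rising signal means less miR-21 action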
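HeLa miR-21-FLuc reporter line, endogenous miR-21; 2000 cells/well in DMEM/10% FBS; compound titration up to ~40uM final, 48 h, 37 degree Celsius; luciferase detection reagent, 15 min lysis, CCD luminescence.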
p53 reactivation = qHTS assay for re-activators of p53 using a Luc reporter; hit rate 0.063% among 320,000; Potency, µM (titrated, usually from 92.2 µM), inactives show at the highest dose activity change, positive = activation, most hits filed as activators; AID 504706, 2011; H1299 p53-A138V BP100-luciferase reporter, luminescence, 24 h; also: potency is read from the fitted curve at half-maximal effect; % of control where 0% means no effect; nearly all actives have a fitted effect of over 45% in size
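p53-null H1299 cells stably carrying temperature-sensitive p53-A138V and a BP100-luciferase reporter were pinned with compounds (4-point, 1:5 series) and held 24 hrs at 37 deg C. Luminescence was read 10 min after detection reagent.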
Epigenetic derep = Quantitative High-Throughput Screen for Regulators of Epigenetic Control. murine LDR cells, GFP reporter derepression, 30 h. Potency, µM (doses to about 53.9 µM), for the others: at the highest dose GFP activation, usual class: activators. hit rate 0.2% among 280,000; also: potency is read from the fitted curve at half-maximal effect; % of control where 0% means no effect; nearly all actives have a fitted effect of over 60% in size
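Murine LDR cells carrying a silenced, genomically integrated CMV-driven GFP reporter were exposed to compound for 30 hours at 37 C. After PBS washes, GFP-positive cells (20–120 um objects) were counted by laser-scanning microplate cytometry.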
* marks the source's active call; other numbers are inactive results; [ ] = remark or other dose. Hits are enriched below; roughly 0.62% of the tested compounds scored in any of these assays. Unless noted, calls follow the shape of the dose curve; as a rule, active = well fitted curve in the direction sought with a large enough effect; inconclusive = small, poorly fitted or top-dose-only effect, or another doubt; inactive = no such curve, though single readings can be large; an effect the other way counts as inactive or inconclusive.

For COc1ccc(NC(=O)CSc2nnc(C)c3ccccc23)cc1 the results were PINK1 modulator 2%, IL2 activator 1, uPA surface inh -8%, miR-21 reporter -8% and p53 reactivation inconclusive.
For CCCCN(CCCC)CC1OCc2ccccc2CO1 the results were PINK1 modulator 4µM*, IL2 activator -2, uPA surface inh 5%, miR-21 reporter 2%, p53 reactivation -3% and Epigenetic derep 1%.
For Cc1ccn(CCC(=O)NCC2Cc3cc(Cl)cc(-c4ccc5[nH]ccc5c4)c3O2)n1 (stereo not drawn) the results were PINK1 modulator 3%.
Screening COc1ccccc1Nc1nc2c(C)cccc2cc1C#N returned PINK1 modulator 15%, IL2 activator 1, uPA surface inh -1%, miR-21 reporter 2%, p53 reactivation -4% and Epigenetic derep inconclusive.
`O=C(Nc1nccs1)c1ccc(-c2ccc([N+](=O)[O-])cc2)o1` gave PINK1 modulator 35µM*, IL2 activator 1, uPA surface inh -2%, miR-21 reporter -49%, p53 reactivation 13% and Epigenetic derep 1%.
Screening COc1cc(N=Nc2ccc3ccccc3c2)ccc1O returned PINK1 modulator 2%, IL2 activator 0, uPA surface inh 3.2µM* and miR-21 reporter -54%.
COc1ccc(-c2csc(NC(=O)c3ccccc3NS(=O)(=O)c3ccc(F)c(F)c3)n2)cc1 was read as PINK1 modulator inconclusive, IL2 activator -4, uPA surface inh -7%, miR-21 reporter inconclusive, p53 reactivation 1% and Epigenetic derep 2%.
For CCOC(=O)N1CCN(C(=O)CCCCCn2c(=S)[nH]c3cc4c(cc3c2=O)OCO4)CC1 the results were PINK1 modulator 3%, IL2 activator -2, uPA surface inh -5%, miR-21 reporter -2%, p53 reactivation 2% and Epigenetic derep -6%.
CN(c1ccc(C(=O)COC(=O)C2CC2)cc1)S(C)(=O)=O was read as PINK1 modulator 4%, IL2 activator -3, uPA surface inh -6% and p53 reactivation 35µM*.
Screening C[C@@H]1CN(Cc2ccc3c(c2)CN(C(=O)c2ccc(Oc4ccccc4)o2)CCO3)C[C@H](C)O1 returned PINK1 modulator 2%.
Screening COc1ccc2c(/C=C/c3cc[n+](C)cc3)c[nH]c2c1 returned PINK1 modulator inconclusive, IL2 activator 28, uPA surface inh -2%, miR-21 reporter inconclusive and p53 reactivation 1%.
`CN1C=C/C(=C\c2cc[n+](C)c3ccccc23)c2ccccc21` gave PINK1 modulator 5µM*, IL2 activator -1, uPA surface inh inconclusive, miR-21 reporter inconclusive, p53 reactivation -1% and Epigenetic derep 0%.
`CCOC(=O)N1CCN(Cc2ccc3c(c2)CN(C(=O)c2cc(-c4ccccc4)no2)CCO3)CC1` gave PINK1 modulator -1%.
For Cc1cccc(C(=O)OC(C)C(=O)Nc2ccc(S(=O)(=O)N3CCCC3)cc2)c1O (stereo not drawn) the results were PINK1 modulator -1%, IL2 activator -1, uPA surface inh -1% and p53 reactivation 0%.
`COc1ccccc1CN1CCC(n2cc(C(=O)N3CCCCC3)nn2)CC1` gave PINK1 modulator 0%.
Cc1oc(-c2ccccc2NC(=O)C2CCC2)nc1CNC(=O)c1ccc(C#CC(C)(C)O)cc1 was read as PINK1 modulator 3%.
Cc1ccc(/C=C2/Sc3ccc(C(=O)NCc4ccccn4)cc3NC2=O)cc1 was read as PINK1 modulator 28µM*, IL2 activator 5, uPA surface inh 9%, miR-21 reporter -8% and p53 reactivation -1%.
`Cc1cc(-c2cc(F)cc3c2OC(CNC(=O)CCn2cncn2)C3)ccc1F` (stereo not drawn) gave PINK1 modulator -1%.
Screening COc1ccc(C(=O)N/N=C/c2sc(N3CCOCC3)nc2-c2ccccc2)cc1OC returned PINK1 modulator 3%, IL2 activator 1, uPA surface inh 5%, miR-21 reporter -4%, p53 reactivation -3% and Epigenetic derep -3%.
`O=[N+]([O-])c1ccc(S(=O)(=O)Nc2nc3ccccc3nc2Nc2ccccc2)cc1` gave PINK1 modulator 35µM*, IL2 activator -1, uPA surface inh 4%, miR-21 reporter -6%, p53 reactivation 3% and Epigenetic derep 6%.
O=C(NCC1CCC2(CCN(Cc3ccc4ncccc4c3)CC2)O1)C1CCCO1 (stereo not drawn) was read as PINK1 modulator 0%.
Screening COc1cc(=O)n2c(c1C(=O)N(C)Cc1cscn1)CCN(C(=O)c1ccc(C)c(C)c1)CC2 returned PINK1 modulator 1%.
`C(=N\Nc1nc2ccccc2[nH]1)/c1c[nH]c2ccccc12` gave PINK1 modulator 2%, IL2 activator -6, uPA surface inh -2%, miR-21 reporter 23%, p53 reactivation 25µM* and Epigenetic derep 7%.
CCOc1ccc2c(c1)C(=NNC(=O)c1ccncc1)c1cc(OCC)ccc1-2 was read as PINK1 modulator inconclusive, IL2 activator -3, uPA surface inh -4%, miR-21 reporter -19%, p53 reactivation 40µM* and Epigenetic derep inconclusive.
CNC(=O)c1c(NC(=O)c2ccc(S(=O)(=O)N(C)c3ccccc3)cc2)sc2c1CCN(C(C)C)C2 was read as PINK1 modulator 10%, IL2 activator 62*, uPA surface inh -5%, miR-21 reporter 3% and p53 reactivation 6%.
Oc1c(CN2CCOCC2)cc(COCc2ccccc2)c2cccnc12 was read as PINK1 modulator -1%, IL2 activator -1, uPA surface inh -5%, miR-21 reporter 19%, p53 reactivation inconclusive and Epigenetic derep 4µM*.
CC(C)OCc1cc(CN2CCN(c3ccccc3)CC2)c(O)c2ncccc12 was read as PINK1 modulator 1%, miR-21 reporter inconclusive and Epigenetic derep 2µM*.
COc1ccc2c(Cl)c(C(=O)N/N=C3\CCCC(=O)C3)sc2c1 was read as PINK1 modulator 3%, IL2 activator 0, uPA surface inh 5%, miR-21 reporter -35%, p53 reactivation 1% and Epigenetic derep 11µM*.
`O=C(/C=C/c1ccccc1)NC(=O)c1ccccc1O` gave PINK1 modulator 2%, IL2 activator -1, uPA surface inh -27%, miR-21 reporter -59%, p53 reactivation 28µM* and Epigenetic derep -1%.
For Oc1[nH]c2ccccc2c1N=NC(=S)N1CCOCC1 the results were PINK1 modulator 0%, IL2 activator -1, uPA surface inh inconclusive, miR-21 reporter 18%, p53 reactivation 12% and Epigenetic derep 4µM*.
`CCOC(=O)/C(C#N)=N/Nc1ccc(S(=O)(=O)N2CCc3ccccc32)cc1` gave PINK1 modulator 16µM*, IL2 activator 0, uPA surface inh 1%, miR-21 reporter 22%, p53 reactivation -5% and Epigenetic derep -1%.

Bioassay records as filed in PubChem.
